# In the library only some 3.8% were active in any assay of this set; here they are far more common.
# Nrf2 inh: Nrf2 pathway inhibition; A549 ARE-Fluc reporter, luciferase luminescence, 18-24 h; Potency, µM (titrated, usually from 46 µM), for the others: top-dose activity change, negative = inhibition, most hits filed as inhibitors; actives 2.1% (n = 360,000); note: % is set by controls: 0 for no effect and ±100 for the full control effect; nearly all actives have a fitted effect of over 60% in size
#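 Two sequential reads on A549 ARE_Fluc cells exposed to compound for 18-24 h: a CellTiter-Fluor fluorescence read for viability, then a luciferase luminescence read for Nrf2/ARE activity.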
# TGFb inhibitor: inhibitors of TGF-b signaling | HepG2 CAGA-GFP TGF-b/SMAD3 reporter, GFP fluorescence, 18 h; TGF-beta stimulated, 500 pg/mL final | Potency, µM (titrated, usually from 46.1 µM), for the others: at the top dose activity, negative = inhibition, hits mostly inhibitors | actives 1.2% (n = 410,000) | AID 588855; note: % is set by controls: 0 for no effect and ±100 for the full control effect; nearly all actives have a fitted effect of over 65% in size
#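 HEPG2 CAGA-GFP cells (1000/well, DMEM with 1% FBS) were pre-incubated 2 h at 37 degrees C, given compound by pin tool, then stimulated with TGF-beta at 500 pg/mL final for 18 h before per-cell GFP fluorescence imaging.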
# ATXN2 expr inh: ATXN2 expression inhibition; HEK-293 ATXN2-luciferase reporter, luminescence, 24 h; Potency, µM (top dose mostly 57 µM), for inactives: at the highest dose activity change, negative = inhibition, hits mostly inhibitors; actives 0.72% (n = 360,000); note: % is set by controls: 0 for no effect and ±100 for the full control effect; nearly all actives have a fitted effect of over 55% in size
#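 ATXN2-luciferase reporter cells (luciferase flanked by upstream and downstream ATXN2 gene portions) were treated 24 h at 37 °C with compounds at up to 57 uM. SteadyGlo luminescence gave expression; GF-AFC fluorescence gave viability.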
# HepG2 tox: counter-screen for TGF-b inhibitors: cytotoxicity in HepG2 cells. HepG2 CAGA-GFP viability, ATP luminescence, 18 h. Potency, µM (highest dose often 46.1 µM), for the others: top-dose activity change, negative = cytotoxicity, usual class: cytotoxic. actives 0.76% (n = 410,000). AID 588856
#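 HepG2 CAGA-GFP cells (1000/well, DMEM with 1% FBS) received compound, then TGF-beta at 500 pg/mL final, and were incubated 18 hours at 37 degrees C. Viability was read by CellTiter-Glo luminescence. Media-only wells were set as complete cell-killing and DMSO as no toxicity.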
# S2 tox: reduces viability in counter-screen for ATXN expression inhibitors | actives 0.49% (n = 400,000) | Potency, µM (series often up to 56.7 µM), actives largely listed as cytotoxic | S2 cells (HEK-293 line with an ATXN2-luciferase reporter) viability, CellTiter-Fluor protease fluorescence, 24 h; note: nearly all actives have a fitted effect of over 40% in size
# A549 viability: counter-screen for Nrf2 inhibitors: cytotoxicity in A549 cells | A549 ARE-Fluc cells, CellTiter-Fluor viability, 18-24 h | Potency, µM (top dose mostly 46 µM), without a hit: at the highest dose activity change, negative = cytotoxicity, usual class: inhibitors | actives 0.16% (n = 390,000) | AID 504648; note: % is set by controls: 0 for no effect and ±100 for the full control effect
#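 A549 ARE_Fluc cells in 5% FBS OPTI-MEM were exposed to compounds in concentration-response for 18-24 h at 37 deg C. Viability was read by CellTiter-Fluor fluorescence (Ex 405/Em 525) after 30 min, before the luciferase read.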
# * = called active by the depositor; i = inactive; ? = inconclusive; . = no result given; ! = repeats disagree; [ ] = remark or other dose. Calls come from the whole dose curve; as a rule, active = well fitted curve in the direction sought with a large enough effect; inconclusive = small, poorly fitted or top-dose-only effect, or another doubt; inactive = no such curve, though single readings can be large; an effect the other way counts as inactive or inconclusive. Potency is the fitted concentration of half-maximal effect.
SMILES,Nrf2 inh,TGFb inhibitor,ATXN2 expr inh,HepG2 tox,S2 tox,A549 viability
COCCN1C(=O)/C(=C/c2ccc(OCc3ccc(C(=O)O)cc3)c(OC)c2)SC1=Nc1ccccc1,?,9%,-1%,-21%,i,21µM*
CCC1(c2ccc(F)cc2)NC(=O)N(CC(=O)N2CCN(S(=O)(=O)c3ccc(Cl)cc3)CC2)C1=O (stereo not drawn),-25%,-11%,7%,-23%,i,-6%
CCOC(=O)c1c(-c2ccccc2)oc2ccc(NS(=O)(=O)c3ccccc3)cc12,?,16µM*,?,-58%,?,-3%
O=C(N/N=C/c1ccc([N+](=O)[O-])o1)c1cc2c(ccc3ccccc32)o1,?,-8%,-34%,-19%,i,-11%
Cc1cccnc1C(NC(=O)C1CCN(CCOc2ccc(Cl)cc2Cl)CC1)c1ccc(Cl)cc1 (stereo not drawn),.,?,20µM*,-42%,25µM*,.
Brc1ccc(N/N=C(/N=Nc2nn[nH]n2)c2ccccc2)cc1,10µM*,?,.,4%,.,?
O=C(N/N=C/c1ccc(F)cc1)c1cccc(NC(=O)c2ccccc2Cl)c1,0%,-12%,5%,-12%,i,-3%
CC(C)(C)c1cnc(CSc2cnc(NC(=O)C3CCNCC3)s2)o1,.,.,0.31µM*,.,.,.
CCN(C(=O)c1cn(-c2ccc(OC)cc2)c(=O)c2ccccc12)c1cccc(Cl)c1,-22%,16µM*,.,-23%,.,5%
O=C(c1ccc(Cn2c(=S)[nH]c3ccc(N4CCOCC4)cc3c2=O)cc1)N1CCC(N2CCCCC2)CC1,?,5%,1%,-1%,i,-3%
Cc1cc(C(=O)N/N=C/c2cc(Br)ccc2OC(=O)c2ccccc2)n[nH]1,?,-21%,27µM*,-35%,i,?
CC(C)c1ccc(C2C3=C(CC(c4ccco4)CC3=O)Nc3nc(C(F)(F)F)nn32)cc1 (stereo not drawn),1%,8%,.,-2%,.,6%
CCOC(=O)C1=C(C)N=c2s/c(=C/c3cccc([N+](=O)[O-])c3O)c(=O)n2C1c1ccc(OC)cc1OC (stereo not drawn),?,7%,-32%,-8%,13µM*,16µM*
Cc1cc(NC(=O)c2ccc3c(c2)OCO3)no1,-17%,3%,-6%,-11%,i,-4%
COc1ccc(OC)c(NC(=O)Cn2c(=O)n(-c3ccc(Cl)cc3)c(=O)c3c(C)c(C)sc32)c1,2%[9.27 µM],7%,8%,-12%,i,-15%
C=C(C)CNC(=S)N/N=C/c1c(F)cccc1F,-2%,-5%,-2%,-8%,i,23%
CN(Cc1ccc(Cl)s1)C(=O)CCl,-22%,7.1µM*,13µM*,-63%,.,-4%
COC(=O)C1=C(C)NC(=O)C1(NC(=O)c1cc(OC)c(OC)c(OC)c1)C(F)(F)F (stereo not drawn),-8%,-13%,-10%,-13%,i,-6%
Cc1ccc(NC(=O)c2ccc([N+](=O)[O-])o2)cc1S(=O)(=O)N1CCOCC1,9%,14µM*,?,-55%,i,6%
O=C(CCCN1C(=O)/C(=C\c2ccccc2)SC1=S)Nc1ccc(O)cc1,?,?,18%[11.3 µM],-7%,i,?
O=C(Nc1nc2ccccc2[nH]1)C1CCCO1 (stereo not drawn),15%,0%,25%,-25%,i,-8%
N#Cc1ccsc1NC(=O)COc1ccc(-c2nnco2)cc1,?,-10%,41%,-3%,i,?
COC(=O)c1cn(-c2nc3ccccc3s2)nn1,.,.,1%,.,i,.
C=C(C)c1cccc(C(C)(C)NC(=O)Nc2ccc(C)cn2)c1,?,?,-19%,-4%,i,-7%
Cc1ccc(C)c(CN2CCC(CNC(=O)Nc3ccc(F)c(Cl)c3)CC2)c1,-29%,?,?,18µM*,i,-15%
SMILES,Nrf2 inh,TGFb inhibitor,ATXN2 expr inh,HepG2 tox,S2 tox,A549 viability
O=C(O)c1ccc(N2CCCCS2(=O)=O)cc1,15%,5%,1%[11.3 µM],-1%,i,5%
COC(=O)c1ccc(CNC(=O)Cn2cnc3c(SC)nc(N)nc32)cc1,23µM*,?,-16%,-21%,i,2%
CC1(C)CC(=O)c2c(C(F)(F)F)nn(-c3ccc(C(N)=O)c(NC4CCC(OC(=O)CN)CC4)c3)c2C1 (stereo not drawn),.,.,0.22µM*,.,.,.
O=C1CCc2cc(S(=O)(=O)Nc3ccc(-c4ccccc4)cc3)ccc2N1,12µM*,.,.,.,.,2%
O=C(Nc1ccc(Br)c(Cl)c1)C1CC1,15µM*,-7%,-21%,-20%,i,-10%
Cc1ccc(C)c(S(=O)(=O)N2CCC(c3nc4c(nnn4Cc4ccc(F)cc4)c(=O)[nH]3)CC2)c1,-4%,?,8%,2%,i,-11%
CC(=O)Nc1cccc(-c2ccnc3c2CC(C)(C(=O)NCc2ccc(F)c(F)c2)O3)c1 (stereo not drawn),.,-11%,-18%,-22%,?,.
COc1ccc(-n2nc(C(=O)Nc3ccc(C(C)=O)cc3)nc2-c2ccccc2)cc1,-16%,7%,-14%,-17%,?,11%
O=C(c1nc2ccccn2c1CNCCCn1cccn1)N1CCCC1,12%,-3%,.,-1%,i,0%
O=C(Nc1ccc(N2CCN(C(=O)c3ccco3)CC2)cc1)c1cc(Br)ccc1Cl,23µM*,-30%,?,-13%,.,-15%
CC(=O)NCCNc1nc(NC(C)C)nc2cc(-c3ccccc3)sc12,.,-7%,-21%,-28%,i,.
C=CCC[C@@H](Cc1ccc(F)cc1)C(=O)OC[C@@H](Cc1c[nH]c2ccccc12)NC(=O)[C@H](CC=C)CC(=O)N(CCO)Cc1ccccc1,23µM*,?,?,-17%,.,?
COc1ccc(CCNC(=O)/C=C\c2ccccc2)cc1OC,-16%,7%,2%,10%,i,-3%
CCOc1ccc(C(=O)Nc2ccc(C(=O)OCc3cc(=O)n4c(C)csc4n3)cc2)cc1,.,22µM*,.,-16%,.,?
O=C1C=C(Nc2ccccc2O)c2ccccc2C1=O,?,1.8µM*,14µM*,2.5µM*,?,?
CC1=C(C(=O)OC2CCCCCC2)C(c2ccc(Cl)cc2)CC(=O)N1 (stereo not drawn),?,?,7%,-67%,i,1%

# High-throughput results: PubChem, National Center for Advancing Translational Sciences (NCATS)
